The values below come from PubChem BioAssay (EPA / NIEHS).

Active and inactive are the calls of the source. Rule for the calls: active = hit-call score of the fitted dose curve at least 0.9, where 1 is the maximum; inactive = score below 0.9.

Assay [1] is described as follows: ATG_CRE_CIS: Attagene CIS-FACTORIAL HepG2 Assay for human cAMP Responsive Element (CRE) binding protein 3 (AID 2282926). The following applies: HepG2 CRE cis-reporter, Attagene multiplexed mRNA; actives raise or lower the signal. In outline:
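Capillary electrophoresis of 6-FAM-labelled, HpaI-digested PCR products quantified reporter transcripts. These came from HepG2 transiently transfected with cis-element reporters and exposed to test chemicals for 24 hours, with DMSO defining baseline activity.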

The target of assay [2] is CCAAT/enhancer-binding protein beta (Homo sapiens) (UniProt P17676). The assay can be described thus: ATG_C_EBP_CIS: Attagene CIS-FACTORIAL HepG2 Assay for human CCAAT/Enhancer Binding Protein (C/EBP) beta (AID 2282927). The following applies: HepG2 Attagene cis-factorial transcription factor reporter; actives raise or lower the signal. The procedure, abridged:
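HepG2 transiently transfected with multiplexed reporter units under cis-regulatory promoters reporting endogenous C/EBPb activity. After 24 h exposure, reporter mRNA assayed by RT-PCR, fluorescent labelling, HpaI digestion and capillary electrophoresis; bidirectional fitting versus DMSO.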

A short description of assay [3]: ATG_CMV_CIS: Attagene CIS-FACTORIAL HepG2 Assay for human CMV (Internal Marker) (AID 2282928).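 Note: endpoint acts as a background internal control marker rather than a target.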 The following applies: HepG2 CMV promoter reporter, transcription factor profiling; actives raise or lower the signal. In outline: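 24 h chemical treatment, HepG2 with transient multi-reporter transfection; RNA → oligo(dT) RT → PCR → 6-FAM extension → HpaI digest → CE fluorescence. Bidirectional fit, DMSO negative control.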

A short description of assay [4]: ATG_DR4_LXR_CIS: Attagene CIS-FACTORIAL HepG2 Assay for human Liver X Receptor (LXR), DR4 submotif (AID 2282929). The following applies: HepG2 Attagene DR4 cis-reporter, mRNA transcription; actives raise or lower the signal. In outline: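 Transiently transfected HepG2 liver cells; cis-regulated reporters; 24 h dosing. RT-PCR plus CE read-out of reporter mRNA. DMSO baseline, bidirectional curve fitting.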

A short description of assay [5]: ATG_AP_2_CIS: Attagene CIS-FACTORIAL HepG2 Assay for human Activator Protein 2 (AP-2) (AID 2282932). The following applies: HepG2 AP-2 cis-reporter, Attagene transcription factor profiling; actives raise or lower the signal. In outline: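 Read-out: fluorescent reporter mRNA via RT-PCR and capillary electrophoresis, 24 h post-dose in transiently transfected HepG2. Endogenous factors drive cis-promoter reporters; gain or loss of signal fitted bidirectionally against DMSO.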

A short description of assay [6]: ATG_BRE_CIS: Attagene CIS-FACTORIAL HepG2 Assay for human Bone Morphogenetic Protein (BMP) Response Element (BRE) (AID 2282933). The conditions noted are these: HepG2 BMP response element reporter, Attagene transcription factor profiling; actives raise or lower the signal. In outline: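 Endogenous transcription factor activity at a BMP response element was monitored in transfected HepG2 cells 24 h after dosing. Fluorescent RT-PCR products were resolved by capillary electrophoresis, and activity was fitted in both directions versus DMSO.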

The target of assay [7] is Retinoic acid receptor alpha (Homo sapiens) (UniProt P10276). Put plainly: ATG_DR5_RAR_CIS: Attagene CIS-FACTORIAL HepG2 Assay for human Retinoic Acid Receptor Alpha (RARE), DR5 submotif (AID 2282934).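 For AC50: reporter responds to endogenous RAR alpha beta and gamma in HepG2 not RARA alone.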 The following applies: HepG2 Attagene cis-factorial RARE DR5 reporter, mRNA; actives raise or lower the signal. In outline: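 HepG2 cells transiently transfected with multiplexed reporter units; DR5 cis-element drives reporter through endogenous transcription factors. After 24 h dosing, reporter mRNA quantified by RT-PCR, fluorescent labeling, HpaI digestion and capillary electrophoresis; bidirectional fitting versus DMSO.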

For assay [8], the target named is Transcription factor E2F1 (Homo sapiens) (UniProt Q01094). Put plainly: ATG_E2F_CIS: Attagene CIS-FACTORIAL HepG2 Assay for human E2F Transcription Factor 1 (AID 2282935). The conditions noted are these: HepG2 Attagene cis-reporter, E2F reporter RNA transcripts; actives raise or lower the signal. The procedure, abridged:
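Transient MRTU transfection of HepG2; 24 h compound exposure; RNA → oligo(dT) RT → PCR → FAM label → HpaI cut → CE fluorescence. Gain/loss of signal fit against DMSO.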

Assay [9] can be described thus: ATG_E_Box_CIS: Attagene CIS-FACTORIAL HepG2 Assay for human Enhancer Box (E-box) (AID 2282936). The conditions noted are these: HepG2 E-box cis-reporter transcription, actives raise or lower the signal. In outline:
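Transiently transfected HepG2, endogenous TF-driven reporters, 24 h dosing. Readout: RT-PCR plus capillary electrophoresis of fluorescent reporter fragments. Gain or loss of signal fitted bidirectionally against DMSO baseline.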

Assay [10] in a line: ATG_M_61_CIS: Attagene CIS-FACTORIAL HepG2 Assay for M61 Transcription Factor (Internal Marker) (AID 2282937). The following applies: HepG2 Attagene CIS-FACTORIAL M61 internal marker reporter; actives raise or lower the signal. In outline: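 Multiplexed reporter mRNA assay, HepG2 human hepatoma cells, 24 h treatment. Signal: FAM-labelled, HpaI-digested RT-PCR fragments by CE. Fit: bidirectional, baseline DMSO.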

Assay [11] is described as follows: ATG_EGR_CIS: Attagene CIS-FACTORIAL HepG2 Assay for human Early Growth Response 1 (EGR1) (AID 2282938). The conditions noted are these: HepG2 Attagene CIS-FACTORIAL EGR reporter mRNA; actives raise or lower the signal. The procedure, abridged: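 Multiplexed cis-reporter system in human hepatoma HepG2 cells, transiently transfected. Cells are dosed for 24 h; reporter transcripts are amplified, fluorescently tagged and sized by capillary electrophoresis, with DMSO as negative control.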

Assay [12] can be described thus: ATG_M_19_CIS: Attagene CIS-FACTORIAL HepG2 Assay for M19 Transcription Factor (Internal Marker) (AID 2282939). The conditions noted are these: HepG2 Attagene CIS-FACTORIAL M19 internal marker reporter; actives raise or lower the signal. In outline: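 Background-control endpoint from a multiplexed HepG2 reporter panel. Cells carrying cis-regulated reporter constructs are treated 24 h, then reporter transcripts are amplified, fluorescently labelled and sized by capillary electrophoresis. DMSO defines baseline.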

A short description of assay [13]: ATG_Ets_CIS: Attagene CIS-FACTORIAL HepG2 Assay for human Erythroblast Transformation Specific (ETS) (AID 2282941). The following applies: HepG2 ETS cis-reporter transcription, actives raise or lower the signal. In outline:
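Cis-regulated reporter mRNA induction in HepG2 (transient transfection), 24 h exposure, RT-PCR plus capillary electrophoresis detection; DMSO serves as negative control and baseline.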

Assay [14] addresses Hepatocyte nuclear factor 3-beta (Homo sapiens) (UniProt Q9Y261). Put plainly: ATG_FoxA2_CIS: Attagene CIS-FACTORIAL HepG2 Assay for human Forkhead box A2 (FOXA2) (AID 2282942). The following applies: HepG2 cis-reporter transcription factor activity, 24 h; actives raise or lower the signal. In outline: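 Multiplexed cis-element reporter assay in transiently transfected HepG2. Twenty-four hours post-dosing, RNA was reverse-transcribed, amplified, FAM-labelled, HpaI-digested and separated by CE. Activity gain or loss relative to DMSO.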

Assay [15] can be described thus: ATG_FoxO_CIS: Attagene CIS-FACTORIAL HepG2 Assay for human Forkhead box O (FoxO) (AID 2282943). The following applies: HepG2 Attagene cis-reporter, FoxO element, mRNA; actives raise or lower the signal. In outline: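 HepG2 cells transiently transfected with cis-element-driven reporter units report endogenous FoxO activity. After 24 h chemical exposure, reporter mRNA quantified by RT-PCR, fluorescent labeling, HpaI digestion and capillary electrophoresis; bidirectional fit versus DMSO.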

Assay [16] is described as follows: ATG_GATA_CIS: Attagene CIS-FACTORIAL HepG2 Assay for human GATA Binding Protein (AID 2282944). The conditions noted are these: HepG2 GATA cis-element reporter, Attagene multiplex mRNA; actives raise or lower the signal. In outline:
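Endogenous transcription factor activity was captured through cis-promoter-driven reporters in transfected HepG2 cells. After 24 h exposure, reporter transcripts were quantified by RT-PCR with fluorescent capillary electrophoresis, and responses fitted both directions against DMSO.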

Assay [17] can be described thus: ATG_GLI_CIS: Attagene CIS-FACTORIAL HepG2 Assay for human Zinc Finger Protein GLI1 (AID 2282945). The following applies: HepG2, Attagene cis-factorial reporter mRNA, GLI element; actives raise or lower the signal. The procedure, abridged:
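Transiently transfected HepG2 cells report endogenous transcription factor activity via cis-element-driven reporter units. After 24 h compound exposure, reporter mRNA was measured by RT-PCR with capillary electrophoresis; bidirectional fitting against DMSO baseline.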

Assay [18] can be described thus: ATG_AP_1_CIS: Attagene CIS-FACTORIAL HepG2 Assay for human Activator Protein 1 (AP-1) (AID 2282931). The conditions noted are these: HepG2 Attagene cis-factorial AP-1 reporter mRNA; actives raise or lower the signal. In outline:
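We transfected HepG2 cells transiently with a set of cis-regulated reporter transcription units, dosed them for 24 h, and quantified reporter mRNA via RT-PCR and capillary electrophoresis, scoring gain or loss of signal relative to DMSO.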

Assay [19] has as its target Aryl hydrocarbon receptor (Homo sapiens) (UniProt P35869). Put plainly: ATG_Ahr_CIS: Attagene CIS-FACTORIAL HepG2 Assay for human Aryl Hydrocarbon Receptor (Ahr) (AID 2282930). The conditions noted are these: HepG2 AhR cis-factorial reporter transcription; actives raise or lower the signal. The procedure, abridged: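 HepG2 cells transiently transfected with cis-element-driven multiplexed reporter units; endogenous AhR activity read as reporter mRNA 24 h after dosing, via RT-PCR, 6-FAM labelling, HpaI digestion and capillary electrophoresis. Bidirectional fit relative to DMSO.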

The nature of assay [20]: ATG_ERE_CIS: Attagene CIS-FACTORIAL HepG2 Assay for Estrogen Response Element (ERE) (AID 2282940). The following applies: HepG2 ERE cis-reporter, Attagene RNA transcript; actives raise or lower the signal. The procedure, abridged: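 Cells used were human hepatoma HepG2, transfected with multiple reporter transcription units under cis-regulatory promoters. Reporter mRNA, read 24 h post-dosing via fluorescent RT-PCR products on capillary electrophoresis, was fitted bidirectionally relative to DMSO.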

CCAAT/enhancer-binding protein beta (Homo sapiens), sequence (P17676 whole entry, looked up): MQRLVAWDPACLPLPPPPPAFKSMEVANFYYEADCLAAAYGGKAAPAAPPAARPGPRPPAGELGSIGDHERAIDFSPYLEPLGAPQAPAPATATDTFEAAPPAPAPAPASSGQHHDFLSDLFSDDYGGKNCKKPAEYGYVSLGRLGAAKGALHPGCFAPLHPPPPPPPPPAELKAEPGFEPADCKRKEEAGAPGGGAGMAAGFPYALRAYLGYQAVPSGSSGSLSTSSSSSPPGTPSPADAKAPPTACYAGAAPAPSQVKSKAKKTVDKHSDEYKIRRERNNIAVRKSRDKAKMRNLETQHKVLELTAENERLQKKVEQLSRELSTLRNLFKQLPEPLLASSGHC
Transcription factor E2F1 (Homo sapiens), sequence (Q01094 whole entry, looked up): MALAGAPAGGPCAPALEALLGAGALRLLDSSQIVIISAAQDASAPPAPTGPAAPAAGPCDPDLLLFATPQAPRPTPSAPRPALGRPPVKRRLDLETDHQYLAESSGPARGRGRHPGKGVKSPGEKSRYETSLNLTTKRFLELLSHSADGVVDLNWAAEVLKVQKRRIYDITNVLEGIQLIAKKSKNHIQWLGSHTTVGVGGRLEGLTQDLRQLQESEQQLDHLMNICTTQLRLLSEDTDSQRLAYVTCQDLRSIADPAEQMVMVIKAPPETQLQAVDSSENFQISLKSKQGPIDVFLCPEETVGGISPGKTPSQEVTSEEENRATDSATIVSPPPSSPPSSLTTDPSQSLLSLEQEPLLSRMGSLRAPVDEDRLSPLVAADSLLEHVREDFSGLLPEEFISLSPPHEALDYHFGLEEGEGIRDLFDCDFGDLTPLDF
Hepatocyte nuclear factor 3-beta (Homo sapiens), sequence (Q9Y261 whole entry, looked up): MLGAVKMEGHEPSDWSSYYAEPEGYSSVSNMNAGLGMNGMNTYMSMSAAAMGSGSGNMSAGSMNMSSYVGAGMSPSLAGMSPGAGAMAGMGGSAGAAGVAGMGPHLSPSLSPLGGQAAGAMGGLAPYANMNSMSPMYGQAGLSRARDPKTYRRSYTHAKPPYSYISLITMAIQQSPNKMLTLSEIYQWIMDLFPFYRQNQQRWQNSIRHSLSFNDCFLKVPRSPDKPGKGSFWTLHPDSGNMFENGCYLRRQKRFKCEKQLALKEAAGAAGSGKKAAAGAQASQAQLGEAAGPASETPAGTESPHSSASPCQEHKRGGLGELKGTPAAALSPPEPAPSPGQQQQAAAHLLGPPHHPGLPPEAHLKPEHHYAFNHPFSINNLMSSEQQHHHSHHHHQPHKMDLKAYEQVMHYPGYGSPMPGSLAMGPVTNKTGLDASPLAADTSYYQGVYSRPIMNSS
Aryl hydrocarbon receptor (Homo sapiens), sequence (P35869 whole entry, looked up): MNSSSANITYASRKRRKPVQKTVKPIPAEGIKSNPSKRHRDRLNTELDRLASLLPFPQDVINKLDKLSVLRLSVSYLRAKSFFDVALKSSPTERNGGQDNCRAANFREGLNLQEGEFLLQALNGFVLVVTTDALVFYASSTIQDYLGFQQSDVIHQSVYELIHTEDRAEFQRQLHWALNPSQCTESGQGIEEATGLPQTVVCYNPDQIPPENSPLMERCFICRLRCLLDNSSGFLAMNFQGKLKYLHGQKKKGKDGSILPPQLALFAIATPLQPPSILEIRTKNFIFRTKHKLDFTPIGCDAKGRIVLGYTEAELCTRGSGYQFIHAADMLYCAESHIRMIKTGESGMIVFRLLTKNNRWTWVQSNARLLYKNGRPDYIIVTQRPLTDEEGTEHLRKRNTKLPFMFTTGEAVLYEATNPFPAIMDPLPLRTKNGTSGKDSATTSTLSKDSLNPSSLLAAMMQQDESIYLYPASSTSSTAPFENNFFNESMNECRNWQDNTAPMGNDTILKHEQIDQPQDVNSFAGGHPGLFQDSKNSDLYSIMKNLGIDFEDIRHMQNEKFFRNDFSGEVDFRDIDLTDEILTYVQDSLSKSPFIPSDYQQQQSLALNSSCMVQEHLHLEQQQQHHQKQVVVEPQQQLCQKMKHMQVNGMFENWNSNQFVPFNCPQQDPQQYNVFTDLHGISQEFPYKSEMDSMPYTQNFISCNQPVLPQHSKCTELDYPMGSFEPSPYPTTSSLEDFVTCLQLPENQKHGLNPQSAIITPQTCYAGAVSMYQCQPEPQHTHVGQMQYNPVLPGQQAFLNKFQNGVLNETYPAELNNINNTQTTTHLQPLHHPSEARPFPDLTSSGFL
Retinoic acid receptor alpha (Homo sapiens), sequence (P10276 whole entry, looked up): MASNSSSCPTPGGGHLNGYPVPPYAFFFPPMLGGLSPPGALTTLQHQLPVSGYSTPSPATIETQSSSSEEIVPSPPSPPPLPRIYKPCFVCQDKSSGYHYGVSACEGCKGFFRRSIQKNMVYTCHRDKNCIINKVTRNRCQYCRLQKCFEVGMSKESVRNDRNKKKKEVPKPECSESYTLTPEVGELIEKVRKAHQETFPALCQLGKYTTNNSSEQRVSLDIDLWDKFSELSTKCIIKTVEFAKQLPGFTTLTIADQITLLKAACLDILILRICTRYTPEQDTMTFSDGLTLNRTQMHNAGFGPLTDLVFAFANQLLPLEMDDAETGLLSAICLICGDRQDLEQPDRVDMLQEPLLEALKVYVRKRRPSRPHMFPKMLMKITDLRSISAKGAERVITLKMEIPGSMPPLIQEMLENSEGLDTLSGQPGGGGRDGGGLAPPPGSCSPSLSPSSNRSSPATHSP

On to `C=CCc1ccc2c(c1)OCO2`, for which the result in [1], in assay [2], in [3], in assay [4], in assay [5] and in [6] was inactive. For the same compound, the call in [7], in assay [8], in assay [9], in assay [10], in assay [11] and in assay [12] was inactive. Also, the result in [13], in assay [14], in assay [15], in [16] and in [17] was inactive.

The term AC50 denotes the concentration giving half of the maximal activity seen. For the compound `CCC(C)c1ccc(O)cc1` (stereo not drawn), the AC50 is 59.7 µM (active) in [1]; 65.8 µM (active) in assay [3]; 100 µM (active) in assay [4]; 69.8 µM (active) in assay [18]; 100 µM (active) in assay [6]. Also, the result in [2], in assay [8], in assay [9], in [10], in [11] and in assay [12] was inactive. In addition, the compound was classed as inactive in assay [13], in [14], in assay [15], in assay [16] and in assay [17].

For `Cc1cccc(N)c1N`, the AC50 in assay [1] was 158 µM (active); in [3], 30.3 µM (active); in assay [19], 1.09 µM (active); in assay [18], 30.5 µM (active); in [7] it was 106 µM (active); in [11], 106 µM (active). In addition, in assay [13], the AC50 is 77.1 µM (active). Besides, the result in assay [4], in assay [5], in assay [6], in assay [8], in [9] and in assay [10] was inactive. In addition, the compound was classed as inactive in assay [12], in assay [14], in assay [15], in assay [16] and in assay [17].

As for `COc1cc(C=O)cc2c1[C@H](COC(N)=O)[C@]1(OC(C)=O)ON2C[C@H]2[C@@H]1N2C(C)=O`, the AC50 in assay [1] was 33.4 µM (active); in assay [2], 61 µM (active); in assay [4], 0.0512 µM (active); in assay [19], 0.314 µM (active); in assay [8], 61.5 µM (active); in assay [9], 0.1 µM (active). In addition, the AC50 is 33.4 µM (active) in assay [12]; 51 µM (active) in assay [20]; 12.4 µM (active) in assay [13]; 62.3 µM (active) in assay [14]; 58.9 µM (active) in [15]; 10.8 µM (active) in assay [16]. Besides, the compound was classed as inactive in assay [3], in assay [6], in assay [10], in assay [11] and in assay [17].
